Several values for one entry are separate records, joined by “and”; a condition that tells them apart may be missing. Equal values may be shown once. Read-outs that look alike come from different tables or passages of the source.
Assays:
TSSK3 = details: concentration: 1 μM, replicates: in singlicate, n = 1
TTK = details: concentration: 1 μM, replicates: in singlicate, n = 1
TXK = details: concentration: 1 μM, replicates: in singlicate, n = 1
[1] = tested on: TYK2(JH1domain-catalytic); details: concentration: 1 μM, replicates: in singlicate, n = 1
[2] = tested on: TYK2(JH2domain-pseudokinase); details: concentration: 1 μM, replicates: in singlicate, n = 1
TYRO3 = details: concentration: 1 μM, replicates: in singlicate, n = 1
ULK1 = details: concentration: 1 μM, replicates: in singlicate, n = 1
ULK2 = details: concentration: 1 μM, replicates: in singlicate, n = 1
ULK3 = details: concentration: 1 μM, replicates: in singlicate, n = 1
VEGFR2 = tested on: T1, VEGFR2; details: concentration: 1 μM, replicates: in singlicate, n = 1
T1 construct: gene KDR

VPS34 = tested on: T2, VPS34; details: concentration: 1 μM, replicates: in singlicate, n = 1
T2 construct: gene PIK3C3

VRK2 = details: concentration: 1 μM, replicates: in singlicate; n = 1
WEE1 = details: concentration: 1 μM, replicates: in singlicate; n = 1
WEE2 = details: concentration: 1 μM, replicates: in singlicate, n = 1
WNK1 = details: concentration: 1 μM, replicates: in singlicate, n = 1
WNK2 = details: concentration: 1 μM, replicates: in singlicate; n = 1
WNK3 = details: concentration: 1 μM, replicates: in singlicate, n = 1
WNK4 = details: concentration: 1 μM, replicates: in singlicate, n = 1
YANK1 = tested on: T3, YANK1; details: concentration: 1 μM, replicates: in singlicate, n = 1
T3 construct: gene STK32A

YANK2 = tested on: T4, YANK2; details: concentration: 1 μM, replicates: in singlicate, n = 1
T4 construct: gene STK32B
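Also: KINOMEscan kinase panel screen.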

O=C(NCCNc1ccnc(Nc2ccc(F)cc2)n1)Nc1ccccc1F [GSK1379880]
%Inh (TSSK3): 12% | %Inh (TTK): 0% | %Inh (TXK): 1% | %Inh [1]: 24% | %Inh [2]: 17% | %Inh (TYRO3): 0% | %Inh (ULK1): 19% | %Inh (ULK2): 0% | %Inh (ULK3): 28% | %Inh (VEGFR2): 0% | %Inh (VPS34): 0% | %Inh (VRK2): 0% | %Inh (WEE1): 13% | %Inh (WEE2): 3% | %Inh (WNK1): 0% | %Inh (WNK2): 0% | %Inh (WNK3): 4% | %Inh (WNK4): 41% | %Inh (YANK1): 2% | %Inh (YANK2): 0%

COC(=O)Nc1nc2cc(Oc3ccc(NC(=O)Nc4cc(F)ccc4F)cc3)ccc2[nH]1.Cl [GW701424]
%Inh (TSSK3): 8% | %Inh (TTK): 0% | %Inh (TXK): 88% | %Inh [1]: 30% | %Inh [2]: 46% | %Inh (TYRO3): 0% | %Inh (ULK1): 0% | %Inh (ULK2): 0% | %Inh (ULK3): 7% | %Inh (VEGFR2): 68% | %Inh (VPS34): 0% | %Inh (VRK2): 30% | %Inh (WEE1): 1% | %Inh (WEE2): 9% | %Inh (WNK1): 12% | %Inh (WNK2): 0% | %Inh (WNK3): 48% | %Inh (WNK4): 58% | %Inh (YANK1): 0% | %Inh (YANK2): 0%

COc1ccc(S(=O)(=O)NC2CCN(c3cc(C)nc(Nc4cccc(C#N)c4)n3)CC2)cc1.O=C(O)C(F)(F)F [GSK1653539]
%Inh (TSSK3): 0% | %Inh (TTK): 0% | %Inh (TXK): 0% | %Inh [1]: 0% | %Inh [2]: 6% | %Inh (TYRO3): 0% | %Inh (ULK1): 0% | %Inh (ULK2): 0% | %Inh (ULK3): 23% | %Inh (VEGFR2): 0% | %Inh (VPS34): 0% | %Inh (VRK2): 0% | %Inh (WEE1): 17% | %Inh (WEE2): 6% | %Inh (WNK1): 15% | %Inh (WNK2): 0% | %Inh (WNK3): 38% | %Inh (WNK4): 12% | %Inh (YANK1): 4% | %Inh (YANK2): 0%

COc1cc(Nc2nccc(N3CCC(NC(=O)c4cccc(NC(C)=O)c4)C3)n2)cc(OC)c1OC (stereo not shown) [GSK1379754]
%Inh (TSSK3): 20% | %Inh (TTK): 27% | %Inh (TXK): 7% | %Inh [1]: 68% | %Inh [2]: 19% | %Inh (TYRO3): 0% | %Inh (ULK1): 10% | %Inh (ULK2): 0% | %Inh (ULK3): 87% | %Inh (VEGFR2): 10% | %Inh (VPS34): 35% | %Inh (VRK2): 0% | %Inh (WEE1): 4% | %Inh (WEE2): 1% | %Inh (WNK1): 6% | %Inh (WNK2): 0% | %Inh (WNK3): 14% | %Inh (WNK4): 0% | %Inh (YANK1): 0% | %Inh (YANK2): 0%

O=C(NCCCN1CCOCC1)c1cccc(Nc2nccc(Nc3ccc(Oc4ccccc4)cc3)n2)c1 [GW663929]
%Inh (TSSK3): 10% | %Inh (TTK): 21% | %Inh (TXK): 0% | %Inh [1]: 30% | %Inh [2]: 44% | %Inh (TYRO3): 5% | %Inh (ULK1): 1% | %Inh (ULK2): 2% | %Inh (ULK3): 11% | %Inh (VEGFR2): 13% | %Inh (VPS34): 0% | %Inh (VRK2): 17% | %Inh (WEE1): 31% | %Inh (WEE2): 0% | %Inh (WNK1): 11% | %Inh (WNK2): 14% | %Inh (WNK3): 33% | %Inh (WNK4): 0% | %Inh (YANK1): 0% | %Inh (YANK2): 0%

COc1ccc(CNC(=O)NC2CCN(c3ccnc(Nc4ccc(OC)cc4)n3)C2)cc1 (stereo not shown) [GSK1379727]
%Inh (TSSK3): 5% | %Inh (TTK): 18% | %Inh (TXK): 0% | %Inh [1]: 37% | %Inh [2]: 46% | %Inh (TYRO3): 0% | %Inh (ULK1): 0% | %Inh (ULK2): 0% | %Inh (ULK3): 9% | %Inh (VEGFR2): 0% | %Inh (VPS34): 0% | %Inh (VRK2): 32% | %Inh (WEE1): 9% | %Inh (WEE2): 7% | %Inh (WNK1): 4% | %Inh (WNK2): 0% | %Inh (WNK3): 44% | %Inh (WNK4): 63% | %Inh (YANK1): 0% | %Inh (YANK2): 0%

O=c1cc(N2CCOCC2)nc2n(Cc3cccc4ccccc34)ccn12 [GSK2333389]
%Inh (TSSK3): 0% | %Inh (TTK): 10% | %Inh (TXK): 0% | %Inh [1]: 24% | %Inh [2]: 10% | %Inh (TYRO3): 0% | %Inh (ULK1): 14% | %Inh (ULK2): 7% | %Inh (ULK3): 7% | %Inh (VEGFR2): 0% | %Inh (VPS34): 98% | %Inh (VRK2): 0% | %Inh (WEE1): 13% | %Inh (WEE2): 12% | %Inh (WNK1): 2% | %Inh (WNK2): 0% | %Inh (WNK3): 0% | %Inh (WNK4): 0% | %Inh (YANK1): 1% | %Inh (YANK2): 0%

Cl.Cl.Cl.Fc1ccc(-c2ncn(C3CCNCC3)c2-c2ccnc(Nc3ccccc3)n2)cc1 [SB-238039]
%Inh (TSSK3; 1 µM): 19% and 5% | %Inh (TTK; 1 µM): 15% and 3% | %Inh (TXK; 1 µM): 3% and 0% | %Inh ([1]; 1 µM): 35% and 0% | %Inh ([2]; 1 µM): 18% and 0% | %Inh (TYRO3; 1 µM): 0% and 12% | %Inh (ULK1; 1 µM): 28% and 6% | %Inh (ULK2; 1 µM): 21% and 29% | %Inh (ULK3; 1 µM): 24% and 26% | %Inh (VEGFR2; 1 µM): 0% and 9% | %Inh (VPS34; 1 µM): 44% and 8% | %Inh (VRK2): 100% | %Inh (WEE1): 0% | %Inh (WEE2; 1 µM): 0% and 24% | %Inh (WNK1; 1 µM): 30% and 0% | %Inh (WNK2): 0% | %Inh (WNK3; 1 µM): 26% and 0% | %Inh (WNK4; 1 µM): 30% and 0% | %Inh (YANK1; 1 µM): 95.6% and 93.7% | %Inh (YANK2; 1 µM): 94.1% and 88%

Reference: publication PMC5540273 (PLoS ONE, 2017)
